“And” between values parts separate entries of the source, which are not always exact repeats. Equal values may be shown once. Compounds without any hit were thinned out: in the full panel of roughly 79,000, 15% have a hit. A number with no mark means an inactive call. The source made the active and inactive calls. Rule as the data show it: active = growth inhibition above about 70%; inactive = the rest. Where a SMILES comes first, the peptide text is derived from it. The star is where a group is joined. Cbz = O=C(OCc1ccccc1)*
Key:
[1] = NCI Yeast Anticancer Drug Screen. Data for the rad50 strain (AID 155);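 also: 0% = growth of vehicle-only cultures of the same strain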; conditions: S. cerevisiae rad50 strain growth inhibition, active compounds read high; at 50.0 µM unless noted
How it was run: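 Vehicle-treated cultures provide the reference for the growth inhibition reported for compound-exposed, repair-deficient yeast.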

[2] = NCI Yeast Anticancer Drug Screen. Data for the mec2-1 strain (AID 157); conditions: S. cerevisiae mec2-1 strain, active compounds read high; at 50.0 µM unless noted
How it was run: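 Cells of the genetically defined mec2-1 yeast strain are incubated with test compound. Inhibition of growth is calculated against vehicle-treated controls.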

[3] = NCI Yeast Anticancer Drug Screen. Data for the sgs1 mgt1 strain (AID 161);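 also: 0% = growth of cultures given vehicle only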; conditions: S. cerevisiae sgs1 mgt1 strain, active compounds read high; at 50.0 µM unless noted
How it was run: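 Read-out: growth inhibition vs vehicle controls. Cells: mutant yeast strain deficient in DNA damage repair.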

[4] = NCI Yeast Anticancer Drug Screen. Data for the cln2 rad14 strain (AID 165);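 also: 0% = growth equal to vehicle treated cultures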; conditions: S. cerevisiae cln2 rad14 strain, active compounds read high; at 50.0 µM unless noted
How it was run: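 The screen exposed genetically defined yeast (cln2 rad14) to test compounds and scored growth inhibition relative to vehicle-treated controls.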

[5] = NCI Yeast Anticancer Drug Screen. Data for the bub3 strain (AID 167); conditions: S. cerevisiae bub3 mutant strain, active compounds read high; at 50.0 µM unless noted
How it was run: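 Mutant yeast screening strain plus compound; vehicle-treated cultures serve as the 0% inhibition reference.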

[6] = NCI Yeast Anticancer Drug Screen. Data for the mlh1 rad18 strain (AID 175); conditions: S. cerevisiae mlh1 rad18 strain growth inhibition, active compounds read high; at 50.0 µM unless noted
How it was run: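 Compound-treated yeast growth, normalised to vehicle controls. Strain bears defined DNA repair mutations.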

Compound	growth inhibition [1]	growth inhibition [2]	growth inhibition [3]	growth inhibition [4]	growth inhibition [5]	growth inhibition [6]
Cc1cc(C)nc(/N=C(/N)Nc2ccc(S(=O)(=O)NC(=O)Nc3ccccc3)cc2)n1	21.5%	2.55%	5.8%	1.8%	0%	-4.2%
Cc1ccc(C(CCC#N)OC(C)C)cc1 (stereo unspecified)	0.95%	19.8%	25.1%	11.9%	3.15%	21.1%
CCOC(=O)NC(=O)c1cn(CCCCCCCCCCC(=O)N2CCN(CCn3cc(C(=O)NC(=O)OCC)c(=O)[nH]c3=O)CC2)c(=O)[nH]c1=O	27.2%	18.4%	17.9%	5.8%	-6.2%	6.45%
CCN(CC)CCCC(C)Nc1ncnc2ccccc12 (stereo unspecified)	2.2%	8.95%	23.1%	15.6%	-7.3%	-2.25%
COCc1ccc2c(c1)C(O)NC(=O)O2 (stereo unspecified)	4.75%	-4.05%	13.3%	-28.2%	-8.55%	16.1%
COc1ccc(N/C=C/C2=[N+](C)c3ccccc3C2(C)C)c(OC)c1	1.85% and -24.3%	-17.2% and -19.6%	-8.5% and -20.9%	0.45% and -58.4%	-5.55% and -2.4%	5.5% and -7.05%
COc1ccc(/C=C(/NC(=O)c2ccccc2)C(=O)O)c(OC)c1	-7.35%	-5.1%	1.2%	-61.4%	-10.1%	-9.65%
CC(=O)NNc1nc(C)c(C(=O)/C=C/c2ccc(NC(C)=O)cc2)s1	21.9%	16.1%	0.3%	9.15%	22.2%	31.5%
C/C(=N/O)c1ccncc1	1.15%	-3%	1.65%	11.2%	16.1%	-6.9%
O=C1c2ccc3c4ccccc4n(-c4ccccc4)c3c2C(=O)N1c1ccc(Cl)cc1	-11.8%	-2.95%	-26.2%	24.9%	-18.4%	-7.05%
COC(=O)/C(=C(\C)NC(C)=O)c1c(C(=O)OC)[nH]c2ccccc12	-6.85%	-12.5%	-9.15%	4.15%	-3%	-111%
Cc1cc2ccccc2n1/C=C/C1=[N+](C)c2ccccc2C1(C)C	10.3%	6.25%	10.5%	-38.9%	8.1%	25.9%
CCOc1ccc(NC(N)=O)cc1	-44.5%	-9.85%	-14.5%	-3.7%	-2.55%	15.2%
CC(C)[Si]1(C(C)C)OCC2OC(n3ccc(=O)[nH]c3=O)C([Se]c3ccccc3)C2O[Si](C(C)C)(C(C)C)O1 (stereo unspecified)	0%	-22.1%	-25.5%	-17.2%	-49.9%	-61.9%
CC(C)N1C(=O)N(Cl)C2C1N(Cl)C(=O)N2Cl (stereo unspecified)	15%	-0.4%	-6.7%	22.6%	-3.55%	53.9%
C(/C=N/Nc1ccccc1)=N\Nc1ccccc1	24.1%	-8.15%	-0.65%	-3%	-9.85%	8.8%
CC(=O)NC1CCC(CCC2CCCCC2)CC1 (stereo unspecified)	0.55%	5.3%	2.45%	2.25%	-5.9%	-9.75%
O=C(CCCN1CCC2(CC1)C(=NC1CCCCC1)NC(=O)N2c1ccccc1)c1ccc(F)cc1	-10.8%	-3.6%	-3%	3.45%	13.7%	-6.85%

Compound	growth inhibition [1]	growth inhibition [2]	growth inhibition [3]	growth inhibition [4]	growth inhibition [5]	growth inhibition [6]
Cn1cc2c([N+](=O)[O-])cccc2n1	5.35%	3.75%	14.7%	-4.6%	-0.9%	13.2%
Nc1cccc(S(=O)(=O)NNc2cc(Cl)ccc2Cl)c1	98.7% (active)	98.6% (active)	98.8% (active)	98.8% (active)	98.3% (active)	99% (active)
OC1(C2(O)CCCC2)CCCC1	14.1%	8.4%	22%	6.75%	18%	12.8%
O=C(Nc1ccc(O)cc1)c1ccc([N+](=O)[O-])cc1	-1.75%	6.6%	3.35%	0.05%	9.05%	-2.2%
O=C(O)C1(O)CCCCC1	-4.85% and 6.9%	-2.45% and 9%	-7.35% and -1.65%	-21.2% and 16.4%	-7.2% and 19.6%	6.65% and -7.05%
C=CCONC(=O)c1ccc(Cl)cc1	0.5%	1.75%	-4.2%	-5.5%	-19.2%	27.3%
CCCCCCCCC(=O)Nc1cccc(O)c1	-6.7%	-12.4%	-8.45%	-48.6%	-26.4%	-13.8%
O=c1[nH]c(=O)c2nc(-c3cccnc3)cnc2[nH]1	2.8%	-0.1%	-9.7%	1.6%	0.85%	7.45%
C1CN(C23OC4(N5CCOCC5)C5C6CC(C7C6C4C72)C53)CCO1 (stereo unspecified)	-18.9%	-3%	-3.9%	-43.1%	-0.05%	-11.2%
COc1ccc(CCNCC(O)CSc2ccc(Cl)cc2)cc1OC (stereo unspecified)	74.8% (active)	20.4%	73% (active)	27.9%	22%	30.6%
CCOC(=O)CCC(NC(=O)C(Cc1ccccc1)NC(=O)OCc1ccccc1)C(=O)OCC (stereo not drawn) (Cbz-Phe-Glu(OEt)-OEt; configuration not given here)	3.9%	-2.9%	-0.2%	-6.25%	-7.85%	-59.4%
CC(C)(C(N)C(=O)O)C(N)C(=O)O (stereo unspecified)	16.4%	4.8%	-17.4%	-11.9%	-3.55%	-8.8%
O=C1OCc2ccccc21	3.2%	7.8%	11.2%	-26.7%	-6.05%	3.15%
CC1Cn2c(Cc3ccccc3)nnc2S1 (stereo unspecified)	-15.2%	1.25%	5.45%	19.5%	-4.6%	-4.75%
CCCCCCCCCCCCCCCCCC(=O)N/N=C/c1cc(C(C)(C)C)c(O)c(C(C)(C)C)c1	-32.6%	13.7%	-14.1%	-35.2%	-1.1%	2.45%
COC1CCC2C3CCC(C3)C12 (stereo unspecified)	26.9%	-2%	6.4%	5.05%	-12.9%	-10.2%
O=C(O)Cc1cc(=O)oc2ccccc12	7.4%	-12.3%	8.2%	-15.8%	-6.8%	8.75%
Cc1ccc(NCC(=O)N2CC(=O)Nc3ccccc32)c(C)c1	-26.2%	-39.1%	-43.8%	-3.4%	-27.7%	-31.3%
